This passage reports inhibition results from PubChem BioAssay AID493012 (Sanford-Burnham Center for Chemical Genomics, 2011).

In all, about 330,000 compounds went through this assay and about 930 (0.28%) were called active. The sample holds actives, similar compounds and a random draw of the others, so the mix is not that of the screen. A number with no mark means an inactive call.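 The calls were made as follows: active = inhibition of at least 40% at 20 µM, with no more than 30% in the related APOBEC3A deaminase screen; inactive = the rest.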

Sequence of DNA dC->dU-editing enzyme APOBEC-3G (Homo sapiens) (Q9HC16 whole entry, looked up): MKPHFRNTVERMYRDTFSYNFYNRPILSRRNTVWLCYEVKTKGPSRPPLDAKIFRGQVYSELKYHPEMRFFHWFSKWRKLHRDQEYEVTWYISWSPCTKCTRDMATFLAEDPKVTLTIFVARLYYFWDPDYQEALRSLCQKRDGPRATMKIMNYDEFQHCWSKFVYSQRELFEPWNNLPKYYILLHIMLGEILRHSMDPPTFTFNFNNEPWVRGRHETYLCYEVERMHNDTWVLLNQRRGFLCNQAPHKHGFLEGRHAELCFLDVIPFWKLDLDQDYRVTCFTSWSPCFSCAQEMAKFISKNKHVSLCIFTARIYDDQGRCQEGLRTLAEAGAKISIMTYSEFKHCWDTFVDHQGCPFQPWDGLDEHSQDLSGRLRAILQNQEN

The assay concerns the target DNA dC->dU-editing enzyme APOBEC-3G (Homo sapiens) (UniProt Q9HC16). Put plainly: APOBEC3G DNA deaminase inhibitors, primary screen, biochemical, fluorescence, single-stranded DNA substrate, uHTS (AID 493012).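 Also: plate controls were DMSO wells with A3G for no effect and wells lacking A3G enzyme for full effect.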 Conditions: recombinant A3G, ssDNA deamination FAM/TAMRA fluorescence; at 20 µM; stronger effect = higher value.
Take `CN(C(=O)c1cccc(NC(=O)Cc2cccc([N+](=O)[O-])c2)c1)C1CCCCC1`: the inhibition was -1.19%. For the molecule `Fc1ccc(/C=N/n2c(COc3ccccc3)n[nH]c2=S)cc1`, the inhibition was 13.5%.

Take `CC(=O)Nc1ccc(S(=O)(=O)Nc2ccc(N3CCCCC3)cc2)cc1`: the inhibition was -1.93%.

Turning to `O=C1CC(N2CCN(c3ccc(F)cc3)CC2)C(=O)N1c1ccccc1` (stereo unspecified), the inhibition is -7.4%. In the case of `CC(=O)c1c(C)[nH]c(=S)c(C#N)c1-c1ccc(F)cc1` it was 5.87%.

Turning to `Nc1ccccc1SC(C[N+](=O)[O-])c1ccccc1` (stereo unspecified), the inhibition is 75.7% (active). The figure for `O=C(CSc1nc2[nH]ncc2c(=O)[nH]1)Nc1ccc(F)cc1` is -9.68%; for `COc1ccc(C2CC(c3ccc([N+](=O)[O-])cc3)=NN2C(C)=O)cc1` (stereo unspecified) it is 1.76%; for `CC(Oc1ccc(F)cc1)C(=O)Nc1ccccc1C(=O)NC1CC1` (stereo unspecified) it is -11.6%.

Regarding `C/C=C\C=C\C(=O)N1CC2(CC(c3cccc(NC(=O)/C(C)=C\C)c3)=NO2)C[C@H]1C(N)=O` (stereo partly specified), the inhibition was -3.46%. Regarding `O=C(Nc1ccncc1)Nc1ccc(F)cc1`, the inhibition is -2.01%. The figure for `CC(C)NC(=O)NC(=O)COC(=O)c1ccc(NC(=O)CC#N)cc1` is -1.25%; for `S=c1[nH]nc(-c2cc(-c3ccccc3)n[nH]2)n1/N=C/c1c2ccccc2cc2ccccc12` it is 43.4% (active).

Turning to `O=C1CC(Sc2ncn[nH]2)C(=O)N1c1ccccc1` (stereo unspecified), the inhibition was 41.6% (active).

Regarding `Cc1ccc(C)c(N2CCN(C(=O)CCc3nc(-c4cccc(C(F)(F)F)c4)no3)CC2)c1`, the inhibition is 2.36%.

`CC(C)(C)c1nnc(NC(=O)C2c3ccccc3Oc3ccccc32)s1`: the inhibition was 53.3% (active).

Consider `COc1ccc(-n2nc(C(=O)NCC(=O)Nc3cccc(C)n3)c3ccccc3c2=O)cc1`, for which the inhibition is -3.64%. The figure for `CCOC(=O)c1sc(=S)n2c1[nH]c(=O)c1ccc(C(=O)OC)cc12` is 41.3% (active); for `CCOC(=O)NC(=O)C(=CNc1cccc(OC)c1)C(=O)NC(=O)OCC` it is -5.67%. In the case of `S=c1[nH]nc(-c2ccncc2)n1/N=C/c1ccccc1Cl` it was 73.5% (active); in that of `S=c1[nH]nc(-c2cc(-c3ccsc3)n[nH]2)n1-c1ccccc1`, 20.5%; in that of `O=c1cnnc(Nc2ccccc2)[nH]1`, -1.93%. In the case of `O=c1c2ccccc2oc2nc(C3CCCCC3)n(Cc3ccco3)c(=O)c12` it was -6.57%; in that of `NC(=O)Cn1nc([N+](=O)[O-])nc1Oc1ccc(Br)cc1`, -11.7%. For `S=c1[nH]nc2c3c4c(sc3ncn12)CCCC4`, the inhibition was 50.1% (active).

As to `Cc1[nH]c2ccccc2c1C(=O)CN1CC(C)CC(C)C1` (stereo unspecified), the inhibition was -4.14%.

By inhibition is commonly meant the drop in the measured response relative to a control, in per cent.
